The source of these data is PubChem BioAssay (NCI).

About 83,000 compounds went through this panel and 20% of them were active in at least one assay; those are over-represented in the sample as a whole.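 Step 1: grow cells in 96-well plates. Step 2: add test compound at a single concentration. Step 3: incubate 48 h. Step 4: record percent growth.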 Unmarked numbers belong to inactive results. Active and inactive are the calls of the source. Rule for the calls: active = growth percent below 10; inactive = the rest.

Holding throughout (test): NCI-60 one-dose screen, 48 h (100 = growth as untreated, 0 = no growth, -100 = all killed)
Common to all, as to settings: 10 µM unless noted

Test [1] has as its system SK-MEL-2 melanoma.
In test [2] the test system is EKVX NSCLC.
Test [3] relates to SN12C renal.
Test [4] relates to UO-31 renal.
Test [5] has as its system TK-10 renal.
The test system of test [6] is ACHN renal.
Test [7] relates to CAKI-1 renal.
Test [8] deals with A498 renal.
Test [9] concerns CCRF-CEM leukemia.
Test [10] deals with MOLT-4 leukemia.
Test [11] has as its system RPMI-8226 leukemia.
Test [12] deals with OVCAR-8 ovarian.
For test [13], the system named is OVCAR-5 ovarian.
Test [14] relates to OVCAR-4 ovarian.
Test [15] has as its system SK-OV-3 ovarian.
Test [16] relates to IGROV1 ovarian.
For test [17], the system named is OVCAR-3 ovarian.
Test [18] deals with HS 578T breast.
Test [19] has as its system NCI/ADR-RES ovarian.

On to `COc1cccc(-c2nn(C(C)(C)C)cc2-c2ccnc(NCCCNS(=O)(=O)c3ccc(C)cc3)c2)c1`, for which the growth in [1] was 108%; in test [2], 100%; in test [3], 103%; in test [4] it was 85.3%; in test [5], 98.8%; in test [6], 102%. The growth is 92.8% in [7]; 94% in test [8]; 94.6% in test [9]; 103% in test [10]; 99.3% in test [11]; 103% in test [12]. Further, the growth in test [13] is 105%; in [14], 103%; in test [15], 113%; in [16], 111%; in [17] it was 122%; in [18], 103%. The growth in test [19] is 98.4%.

As to `C[n+]1ccccc1/C=C/c1ccc2cccc(O)c2n1`, the growth was 103% in test [1]; 32% in [2]; 91.8% in test [3]; 57.9% in test [4]; 109% in test [5]; 102% in test [6]. Moreover, the growth in test [7] is 57.3%; in [8], 63.9%; in test [9] it was 103%; in [10] it was 95.2%; in test [11], 105%; in test [12], 100%. In addition, the growth in test [13] was 51.5%; in [14], 112%; in [15], 39.1%; in [16], 105%; in [17], 112%; in test [18], 108%. For the same compound, in test [19], the growth is 109%.

Consider `Nc1ccc(S(=O)(=O)O)c2ccc(N=Nc3ccc(N=Nc4ccc(S(=O)(=O)O)cc4)c4ccccc34)c(O)c12`, for which the growth in [1] was 110%; in test [2] it was 124%; in test [3], 98.1%; in [4], 55.8%; in test [5], 98.7%; in [6] it was 101%. Further, the growth was 95.3% in [7]; 98.8% in test [8]; 106% in [9]; 80.2% in [10]; 104% in test [11]; 103% in test [12]. The growth is 108% in [13]; 115% in test [14]; 96% in test [15]; 86.5% in test [16]; 108% in test [17]; 100% in [18]. The growth in test [19] is 112%.

Regarding `COc1ccc2[nH]cc(-c3noc(C(=O)c4cn(C)c5ccc(F)cc45)n3)c2c1`, the growth was 94.7% in [1]; 76.9% in [2]; 93% in [3]; 67.9% in test [4]; 113% in test [5]; 88.4% in [6]. For the same compound, the growth is 81.5% in test [7]; 95.8% in test [8]; 99.2% in test [9]; 95.4% in test [10]; 104% in [11]; 93.6% in [12]. The growth in test [13] is 99.9%; in [14], 95.2%; in test [15] it was 87.3%; in test [16], 60.1%; in [17], 97.5%; in test [18], 90.9%. In test [19], the growth was 96%.

Regarding `CSc1nc(NCCO)c(C#N)c(-c2cccc([N+](=O)[O-])c2)n1`, the growth in test [1] is 113%; in test [2] it was 88.9%; in test [3], 90.4%; in test [4] it was 73.2%; in test [5] it was 120%; in [6], 93%. For the same compound, the growth in test [7] was 83.9%; in [8], 72.6%; in test [9] it was 99.1%; in test [10], 99%; in [11] it was 103%; in [12], 99.1%. The growth was 98.1% in test [13]; 105% in test [14]; 102% in test [15]; 97.9% in test [16]; 112% in test [17]; 93.4% in test [18]. Besides, the growth in test [19] was 98.1%.

Take `CCCSc1ccc2nc(NC(=O)OC)[nH]c2c1`: the growth in [1] is 7.33% (active); in [2], 58.2%; in test [3], 41.5%; in [4], 45.5%; in test [5], 39.7%; in test [6], 48.6%. In addition, the growth in test [7] is 55%; in test [8] it was -5.4% (active); in test [9] it was 10.6%; in test [10], 23.6%; in [11], 14.4%; in test [12], 17.1%. Besides, the growth in [13] is 34.2%; in [14] it was 48.9%; in [15], 6.85% (active); in test [16], 45.3%; in test [17], -32.1% (active); in [18] it was 21.2%. Besides, in test [19], the growth is -8.18% (active).

For the compound `Cc1ccc(NS(=O)(=O)c2ccc(-c3cnc(C4CC4)o3)cc2)cc1C`, the growth was 38.5% in [1]; 27% in test [2]; 43.6% in [3]; 38.5% in [4]; 44% in test [5]; 40.7% in [6]. In addition, the growth in [7] is 27.2%; in [8], -15.8% (active); in [9], 23.5%; in test [10] it was 30.1%; in test [11] it was 12.4%; in [12], 28.2%. Moreover, the growth is 37.6% in test [13]; 43.2% in test [14]; 30.7% in test [15]; 29.5% in [16]; -1.67% (active) in [17]; 14.3% in [18]. In addition, the growth in test [19] was -10.9% (active).

Consider `Nc1nc2ncc(CCNc3ccc(C(=O)O)cc3)nc2c(=O)[nH]1`, for which the growth in test [1] is 96.3%; in test [2], 120%; in [3] it was 106%; in [4] it was 86.6%; in [5] it was 103%; in test [6], 110%. The growth in [7] was 98.3%; in [8] it was 120%; in [9], 87.9%; in test [10] it was 75.5%; in test [11], 99.4%; in test [12], 108%. In addition, the growth in test [13] is 103%; in test [14], 127%; in [15] it was 115%; in [16] it was 113%; in test [17], 128%; in test [18], 117%. The growth in test [19] is 115%.
